Out of some 52,000 compounds screened, about 4,300 (8.3%) were called active. This excerpt belongs to a sample that is enriched for actives. Unmarked numbers belong to inactive results. Cut-off read from the data, not from the text of the source: active = survival mostly below about 52% (no sharp cut-off); inactive = mostly above about 56%.
What follows are compounds tested on DeltatarO mutant (assay: S. aureus survival, RN4220 and DeltatarO strains – OD600, teichoic acid synthesis inhibitors, primary screen (AID 463173)). Conditions: S. aureus RN4220 wild type/DeltatarO growth, OD600, 18 h, active compounds read low, screened at 18.75 µg/mL (by protocol).

Structure (SMILES) | survival
Cc1ccc(-n2nc3ccc(NC(=O)c4oc5ccc(C)cc5c4C)cc3n2)cc1 | 38% (active)
Cc1nn(-c2ccccc2)c(OC(=O)c2ccccc2)c1S(=O)(=O)c1ccccc1 | 81%
CCc1ccccc1NC(=O)c1ccc(F)c(S(=O)(=O)N2CCN(c3cccc(Cl)c3)CC2)c1 | 88%
O=C(NC1CCCCC1)N(Cc1nc2ccccc2c(=O)[nH]1)C1CCCC1 | 85%
Cc1ccc(Cn2c(CN3CCN(c4cccc(Cl)c4)CC3)nc3c2c(=O)n(C)c(=O)n3C)cc1 | 107%
Cc1cc(C)nc(NC(=O)C(c2ccccc2)c2ccccc2)n1 | 115%
CCOc1ccccc1NC(=O)c1c(NC(=O)Cc2ccc(OC)cc2)sc2c1CCC2 | 61%
CCc1ccc(NC(=O)NCCc2c(C)nn(C)c2C)cc1 | 72%
CCCCN(CC)CCCNC(=O)c1cc2c(=O)[nH]c3ccccc3c2n1C | 90%
COc1ccc(C(=O)NNc2ncnc3c2cnn3-c2ccccc2)cc1 | 92%
COc1cc(Cl)c(C)cc1NC(=O)c1cn(CC(C)C)c(=O)c2cc(OC)c(OC)cc12 | 42% (active)
CCc1ccccc1N1CC(c2nc3ccccc3n2CCCOc2ccc(Cl)cc2)CC1=O (stereo not drawn) | 41% (active)
COc1cccc(CN(C(=O)c2cccc(C)c2)C2CCS(=O)(=O)C2)c1 (stereo not drawn) | 65%
Cc1sc(-n2c(C)cc(/C=C(\C#N)C(=O)NCc3ccco3)c2C)c(C#N)c1C | 84%
Cc1nnc(SCc2ccc(Cl)cc2Cl)o1 | 80%
COc1ccc(C(=O)Nc2ccc3nc4c(c(Nc5ccc(OC)c(OC)c5)c3c2)CCCC4)c(OC)c1 | 87%
CCCS(=O)(=O)c1ncc(Cl)c(C(=O)Nc2c(C(=O)c3ccccc3)oc3ccccc23)n1 | 102%
COC(=O)c1ccc(-c2nc(-c3ccc(OC)c(OC)c3)no2)cc1 | 64%
CCc1ccc2oc(-c3ccc(NC(=O)c4cccc(Cl)c4Cl)cc3)nc2c1 | 63%
O=C(Nc1cccc(Cl)c1)N1CCSc2ccccc21 | 79%
Cc1ccc(CNC(=O)c2nc(-c3ccc(Cl)cc3)n3c2CCCCC3)cc1 | 89%
CCOC(=O)c1nc(Nc2ccc(C(=O)OCC(C)C)cc2)c2ccccc2n1 | 61%
CCOc1ccccc1CNC(=O)C1CCN(c2nnc(C)c3c(C)n(-c4ccc(C)cc4)nc23)CC1 | 68%
Cc1ccc(C(=O)N(Cc2ccc(N(C)C)cc2)CC2CCCO2)cc1 (stereo not drawn) | 50%

Structure (SMILES) | survival
Cc1ccccc1C(=O)Nc1nnc(S(=O)(=O)N2CCCc3ccccc32)s1 | 96%
CCc1ccc(OCc2nc(-c3ccc(OC)c(OC)c3)no2)c(Br)c1 | 33% (active)
CC(=O)N1CCCc2cc(S(=O)(=O)N3CCCC(C(=O)Nc4cccc(Cl)c4C)C3)ccc21 (stereo not drawn) | 67%
CCC1CN(S(=O)(=O)c2cc(-c3cc(C)no3)ccc2C)c2cc(C)ccc2O1 (stereo not drawn) | 52% (active)
COc1ccc(-c2ccc(CCC(=O)O)n2-c2cc(Cl)ccc2O)cc1 | 52%
CCCCn1c(SCC(=O)c2ccccc2)nc2c(sc3ccccc32)c1=O | 17% (active)
Cc1nc(-c2ccccc2)sc1-c1ccc(SCC(=O)NCc2ccc(Cl)cc2)nn1 | 52%
Cc1cccc(NC(=O)NC2COc3ccccc3C2)c1C (stereo not drawn) | 69%
Cc1ccc(NC(=O)N(Cc2cn(C)c3ccccc23)C2CCCCC2)cc1C | -13% (active)
Cc1ccc(Cl)cc1NC(=O)Cn1c(=O)oc2cc(S(=O)(=O)N3CCCC3)ccc21 | 81%
COc1ccc2c(c1)c1c(c(=O)n(Cc3ccccc3)c(=O)n1CC(=O)Nc1ccccc1F)n2C | 109%
Cc1cccc(CNC(=O)CCCN2C(=O)CCn3nc(-c4cn(C)c5ccccc45)cc32)c1 | -5% (active)
CSc1cccc(NC(=O)C2CCN(C(=O)c3cnn(-c4ccccc4)c3-n3cccc3)CC2)c1 | 68%
CSc1nc(NC(C)=O)nc(C)c1Br | 103%
CCN(Cc1nc(-c2ccc(OC)c(OC)c2)no1)S(=O)(=O)c1ccc(OC)cc1 | 47%
COc1ccc(OC)c(CNCc2c(C(=O)O)n(Cc3ccccc3)c3cc(OC)ccc23)c1 | 77%
CCN(CC)C(=O)c1sc2c(c1C)c(=O)n(-c1ccccc1)c(=O)n2Cc1cc(=O)n2ccccc2n1 | 47% (active)
COc1ccc(N2CCN(c3oc(-c4ccc(COc5cccc(C)c5)o4)nc3C#N)CC2)cc1 | 102%
COc1ccc(-c2cn3c(n2)sc2cc(C(=O)NCCCN4CCN(C)CC4)ccc23)cc1 | 95%
COc1ccc(-c2nc(C(N)=O)c3c(n2)n(-c2ccccc2OC)c(=O)n3C)c(OC)c1 | 82%
CCc1ccc(-n2c(=O)c3ccccc3n(CC(=O)NCCc3ccc(OC)c(OC)c3)c2=O)cc1 | 91%
Cc1c(NC(=O)c2cccs2)cccc1-c1nc2cc(Cl)ccc2o1 | 42%
CCOC(=O)c1c(Nc2cccc(C)c2)nnc(-c2ccccc2)c1-c1ccccc1 | -4% (active)
COc1ccc2nc(N(Cc3cccnc3)C(=O)c3ccc(Cl)cc3)sc2c1 | 89%

Structure (SMILES) | survival
O=C(c1cc2ccccc2oc1=O)N(Cc1ccc(F)cc1)Cc1ccco1 | 41% (active)
CCc1ccc(OCC(=O)Nc2ccc3c(c2)c2ccccc2n3CC)cc1 | 51%
CC(C)CCOc1ccc(Cn2c(=O)sc3ccccc32)cc1 | 0% (active)
CN1C(C(=O)c2ccccc2)=C(NC(=O)c2ccccc2Br)c2ccccc2S1(=O)=O | 63%
CCOC(=O)c1cnc(-c2ccccc2)nc1Nc1ccc(C)cc1 | 90%
CCOC(=O)/C=C(\C)Nc1cc(-c2ccc(Cl)cc2)[nH]n1 | 68%
COc1ccc(S(=O)(=O)NCCc2cn3ccsc3n2)cc1 | 86%
O=S(=O)(Nc1ccc(F)c(Cl)c1)c1ccc(Br)s1 | 10% (active)
CC(C)Cn1c(=O)c2ccccc2n2c(CCC(=O)NC(C)c3ccccc3)nnc12 (stereo not drawn) | 87%
CCCCNC(=O)CC1N=C2c3ccccc3N=C(SCC(=O)NCc3ccccc3Cl)N2C1=O (stereo not drawn) | 72%
CC(NCc1ccc(F)cc1)C(=O)NC1CCCCC1 (stereo not drawn) | 79%
c1csc(-c2nc3ccccn3c2Nc2ccc3c(c2)OCCO3)c1 | 89%
COc1ccc(OC)c(NC(=O)Cc2c(C(=O)O)[nH]c3ccc(Cl)cc23)c1 | 54%
Cc1cccc(N2CCN(CCNC(=O)Nc3ccc(Cl)cc3)CC2)c1C | 66%
CCOC(=O)c1c(Oc2ccc(C(C)=O)cc2)nnc(-c2ccccc2)c1-c1ccccc1 | 67%
Cc1cccc(C)c1NC(=O)Cn1c(=O)n(CCC(=O)NCc2ccc3c(c2)OCO3)c(=O)c2sccc21 | 90%
CCc1ccc(-c2nc(CN3CCCC(C(=O)NCc4ccc(C)cc4)C3)c(C)o2)cc1 (stereo not drawn) | 73%
Cc1c(NC(=O)c2cc([N+](=O)[O-])ccc2N2CCOCC2)cccc1-c1nc2ccccc2o1 | 50%
CCOC(=O)COc1ccc(CC)cc1C(=O)c1ccn2nc(-c3ccc(Cl)cc3)cc2n1 | 74%
Cc1cccc(CCNC(=O)c2nn(C)c3c2CSc2ccccc2-3)c1 | 77%
COc1cc(C2C(C(=O)Nc3ccccc3C)=C(C)Nc3nc(SCc4cc(C)ccc4C)nn32)ccc1O (stereo not drawn) | 105%
Cc1noc(C)c1S(=O)(=O)Nc1ccc(C(=O)Nc2ccc(Br)cc2)cc1 | 36% (active)
Cc1csc2nc(COC(=O)c3ccc(F)cc3)cc(=O)n12 | 72%
Cc1ccc(-c2n[nH]c3c2C(c2ccc(C(C)(C)C)cc2)NC3=O)cc1 (stereo not drawn) | 109%

Structure (SMILES) | survival
Clc1ccc(NCc2nc3ccccc3n2CCOc2ccccc2)cc1 | 50%
O=C(NCc1ccc(Cl)cc1)c1ccc2c(c1)NC(=O)C(CS(=O)(=O)Cc1ccccc1Cl)N2 (stereo not drawn) | 94%
CCN(CC)CCNC(=O)c1[nH]c2ccccc2c1Sc1ccc(Cl)cc1 | 45%
CCN(CC)c1ccc2c(c1)OC(N)=C(C#N)C2c1cccc(F)c1 (stereo not drawn) | 2% (active)
CC1C(C(=O)Nc2ccccc2)CCCC1(C)C(=O)O (stereo not drawn) | 80%
CCOc1ccc(NC(=O)c2sc3ccccc3c2Cl)cc1 | 68%
COc1ccc2[nH]c(=O)c(CN(C3CCCC3)S(=O)(=O)c3cccc4nsnc34)cc2c1 | 96%
CC(=O)N1CCC(N(Cc2ccc(C)o2)C(=O)Nc2ccc(C)cc2)CC1 | 96%
O=C(C1CC1)N1CCc2cc(Br)cc(S(=O)(=O)Nc3ccc(F)c(F)c3)c21 | 110%
Cc1sc(NC(=O)C2c3ccccc3Oc3ccccc32)c(C(=O)OC(C)C)c1C | 59%
CCC(Sc1nc2ccccc2c2nc(CCn3c(C)nc4ccccc43)nn12)C(=O)Nc1ccc(F)cc1 (stereo not drawn) | 67%
O=C(CSc1c2c(nc3ccc(Cl)cc13)CCCC2)N1CCN(c2ccc(Cl)cc2)CC1 | 31% (active)
Nc1ncc(S(=O)(=O)Nc2ccc(OC(F)(F)F)cc2)cn1 | 79%
CCOC(=O)N1CCC2(CC1)OC(=O)C(C)=C2C(=O)NCc1ccc(C)cc1 | 70%
Cc1nnc(NC(=O)C(C)N2CCCC2)s1 (stereo not drawn) | 97%
O=C(CSc1nc2ccsc2c(=O)n1Cc1ccccc1Cl)NCc1ccc(Cl)cc1 | 101%
CCc1cccc(NC(=O)CSc2ncc3c(n2)-c2ccc(Cl)cc2N(Cc2ccccc2)S3(=O)=O)c1 | 92%
CCc1ccccc1NC(=O)N1CC(C)Sc2ccccc21 (stereo not drawn) | 77%
Cc1ccc(CNC(=O)C2CCCN(c3nc4c(C)cc(C)cc4s3)C2)cc1 (stereo not drawn) | 94%
Cc1ccc2c(=O)cc(C(=O)Nc3c(C)cccc3C)oc2c1 | 44% (active)
CCCC(=O)c1ccc(OC(=O)c2c(-c3ccccc3Cl)noc2C)cc1 | 102%

— PubChem BioAssay AID463173 (ICCB-Longwood Screening Facility, Harvard Medical School, 2010)
